Measured values from PubChem BioAssay (EPA / NIEHS).
Some compounds were tested as several samples or in several runs, with calls that do not always agree. Calls of active or inactive are those of the source. How the source made its calls: active means hit-call score of the fitted dose curve at least 0.9, where 1 is the maximum; inactive means score below 0.9.

Columns and labels:
[1] = ATG_GRE_CIS: Attagene CIS-FACTORIAL HepG2 Assay for human Glucocorticoid Response Elements (GRE) (AID 2282947); conditions: HepG2 GRE cis-reporter, Attagene multiplex mRNA; actives raise or lower the signal
Summary of the method: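 Transient MRTU transfection of human HepG2 liver cells; cis-regulated reporters report endogenous factors. 24 h dosing → RNA isolation → RT-PCR → 6-FAM primer extension → HpaI cut → CE fragment analysis. Bidirectional fit, DMSO negative control.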

[2] = ATG_ISRE_CIS: Attagene CIS-FACTORIAL HepG2 Assay for human Interferon Regulatory Factor 1 (IRF1) binding to an Interferon-Stimulated Response Element (ISRE) (AID 2282948); conditions: HepG2 ISRE cis-reporter (Attagene), mRNA transcription readout; actives raise or lower the signal
Summary of the method: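 Transiently transfected HepG2 cells carrying cis-element reporter units, dosed 24 hours. Reporter mRNA quantified by RT-PCR, fluorescent primer extension, HpaI digestion and capillary electrophoresis. Bidirectional fitting relative to DMSO.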

[3] = ATG_M_32_CIS: Attagene CIS-FACTORIAL HepG2 Assay for M32 Transcription Factor (Internal Marker) (AID 2282949); conditions: HepG2 Attagene cis-factorial M32 reporter, mRNA; actives raise or lower the signal;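 further: background control marker of the multiplexed CIS panel rather than a real target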
Summary of the method: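 Fluorescent capillary electrophoresis peaks of HpaI-digested, FAM-labelled RT-PCR reporter products give the signal. Source: transiently transfected human liver HepG2 cells, 24 h after chemical dosing; bidirectional fitting against DMSO.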

[4] = ATG_M_06_CIS: Attagene CIS-FACTORIAL HepG2 Assay for M06 Transcription Factor (Internal Marker) (AID 2282950); conditions: HepG2 Attagene CIS-FACTORIAL M06 internal marker reporter; actives raise or lower the signal
Summary of the method: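 Internal background marker within multiplexed cis-reporter HepG2 system. Cells transiently transfected, dosed 24 h; reporter mRNA measured by RT-PCR, HpaI digestion and capillary electrophoresis. Bidirectional fit relative to DMSO.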

[5] = biological target: Hypoxia-inducible factor 1-alpha (Homo sapiens) (UniProt Q16665); test: ATG_HIF1a_CIS: Attagene CIS-FACTORIAL HepG2 Assay for human Hypoxia Inducible Factor 1 (HIF1A) (AID 2282951); conditions: HepG2 Attagene cis-factorial HIF1a reporter transcription; actives raise or lower the signal
Summary of the method: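 In this multiplexed cell assay, HepG2 cells bearing transfected cis reporters are dosed for 24 h and reporter mRNA is read by RT-PCR plus capillary electrophoresis; signal increases and decreases are both scored against DMSO.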

[6] = biological target: Hepatocyte nuclear factor 6 (Homo sapiens) (UniProt Q9UBC0); test: ATG_HNF6_CIS: Attagene CIS-FACTORIAL HepG2 Assay for human Hepatocyte Nuclear Factor 6 (HNF6) (AID 2282952); conditions: HepG2 Attagene cis-factorial HNF6 reporter transcription; actives raise or lower the signal
Summary of the method: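 Cells are HepG2 carrying transiently transfected cis-promoter reporter units. Treatment lasts 24 h, after which reporter transcripts are reverse-transcribed, amplified, FAM-labelled and sized by capillary electrophoresis. DMSO serves as baseline.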

[7] = biological target: Heat shock factor protein 1 (Homo sapiens) (UniProt Q00613); test: ATG_HSE_CIS: Attagene CIS-FACTORIAL HepG2 Assay for human Heat Shock Transcription Factor 1 (HSE) (AID 2282953); conditions: HepG2 HSE cis-reporter, Attagene RNA transcription; actives raise or lower the signal
Summary of the method: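 HepG2 cells transfected with cis-promoter reporter units sensing endogenous transcription factor activity; reporter mRNA quantified 24 h post-dose by RT-PCR and capillary electrophoresis of 6-FAM-labelled products. Bidirectional fitting against DMSO.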

[8] = ATG_MRE_CIS: Attagene CIS-FACTORIAL HepG2 Assay for human Metal Responsive Element (MRE) (AID 2282954); conditions: HepG2 MRE cis-reporter transcription, Attagene multiplex; actives raise or lower the signal
Summary of the method: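 Transient MRTU transfection of HepG2 (FuGene 6); 24 h dosing; total RNA → oligo(dT) RT, PCR, 6-FAM primer extension, HpaI cut, CE. Bidirectional fit vs DMSO.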

[9] = biological target: Paired box protein Pax-6 (Homo sapiens) (UniProt P26367); test: ATG_Pax6_CIS: Attagene CIS-FACTORIAL HepG2 Assay for human Paired Box 6 (PAX6) (AID 2282956); conditions: HepG2 CIS-FACTORIAL PAX6 reporter transcription, RNA readout; actives raise or lower the signal
Summary of the method: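 HepG2 cells transiently transfected with cis-promoter-driven multiplexed reporter units sensing endogenous transcription factor activity; 24 h chemical exposure. Reporter mRNA quantified by RT-PCR, 6-FAM labelling, HpaI digestion and capillary electrophoresis; bidirectional fit versus DMSO baseline.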

[10] = ATG_PXRE_CIS: Attagene CIS-FACTORIAL HepG2 Assay for human Pregnane X Receptor Element (PXRE) (AID 2282957); conditions: HepG2 Attagene CIS-FACTORIAL PXRE reporter, mRNA; actives raise or lower the signal
Summary of the method: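 Multiplexed cis-reporter assay in transiently transfected human HepG2 cells; 24 h chemical exposure. Reporter transcripts quantified by RT-PCR with fluorescent labeling and capillary electrophoresis.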

[11] = ATG_RORE_CIS: Attagene CIS-FACTORIAL HepG2 Assay for human RAR-related Orphan Receptor Element (RORE) (AID 2282959); conditions: HepG2 Attagene cis-factorial RORE reporter, mRNA; actives raise or lower the signal
Summary of the method: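 Fluorescence intensity of reporter-specific cDNA fragments, separated by capillary electrophoresis, gives the signal. Source: HepG2 liver cells transiently transfected with cis-element reporters and exposed 24 h; DMSO-normalized bidirectional fit.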

[12] = ATG_Sox_CIS: Attagene CIS-FACTORIAL HepG2 Assay for human SRY-box transcription factor (SOX) (AID 2282960); conditions: HepG2 Attagene cis-factorial SOX reporter, mRNA; actives raise or lower the signal
Summary of the method: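 After 24 h of chemical treatment, transfected HepG2 reporter cells are lysed for total RNA. Transcript levels come from RT-PCR with labelled primer extension and capillary electrophoresis, analysed bidirectionally versus DMSO.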

[13] = ATG_SREBP_CIS: Attagene CIS-FACTORIAL HepG2 Assay for human Sterol Regulatory Element Binding (SREBP) (AID 2282962); conditions: HepG2 Attagene cis-factorial SREBP reporter, mRNA; actives raise or lower the signal
Summary of the method: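 HepG2 cells transiently transfected with multiplexed cis-promoter reporter units sensing endogenous transcription factors; reporter mRNA measured 24 h after dosing by RT-PCR, 6-FAM labeling, HpaI digestion and capillary electrophoresis. Bidirectional fit versus DMSO.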

[14] = biological target: Signal transducer and activator of transcription 3 (Homo sapiens) (UniProt P40763); test: ATG_STAT3_CIS: Attagene CIS-FACTORIAL HepG2 Assay for human Signal Transducer and Activator of Transcription 3 (STAT3) (AID 2282963); conditions: HepG2, Attagene cis-factorial STAT3 reporter transcription; actives raise or lower the signal
Summary of the method: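 Endogenous STAT3-responsive cis-element activity was read in transiently transfected HepG2 cells after 24 h treatment. Reporter transcripts were quantified via RT-PCR and capillary electrophoresis, with DMSO as negative control and bidirectional curve fitting.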

[15] = ATG_TA_CIS: Attagene CIS-FACTORIAL HepG2 Assay for human TA Basal Promoter (AID 2282964); conditions: HepG2 Attagene CIS-factorial TA basal promoter reporter; actives raise or lower the signal
Summary of the method: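 HepG2 cells transiently transfected with multiple reporter units under cis promoter elements, reporting endogenous transcription factor activity; this endpoint tracks the TA basal promoter as background control. Reporter mRNA after 24 h dosing measured by RT-PCR/capillary electrophoresis; bidirectional fits versus DMSO.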

[16] = ATG_TCF_b_cat_CIS: Attagene CIS-FACTORIAL HepG2 Assay for human T-Cell-Factor with beta-catenin (TCF/b-cat) (AID 2282965); conditions: HepG2 TCF/beta-catenin cis-reporter transcription, actives raise or lower the signal
Summary of the method: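 Measured: reporter mRNA in HepG2 transiently transfected with cis-promoter reporter units, 24 h after chemical addition. Fitting was bidirectional, DMSO as negative control.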

[17] = biological target: Bile acid receptor (Homo sapiens) (UniProt Q96RI1); test: ATG_IR1_CIS: Attagene CIS-FACTORIAL HepG2 Assay for human Nuclear Receptor Subfamily 1 Group H Member 4 (NR1H4), IR1 submotif (AID 2282946); conditions: IR1 reporter transcription, actives raise or lower the signal
Summary of the method: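 Cells (human HepG2) carry transiently transfected cis-promoter reporter transcription units. Compounds are incubated 24 h, total RNA is reverse-transcribed and amplified, and labelled fragments are resolved by capillary electrophoresis. Curves use DMSO as baseline.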

[18] = ATG_PBREM_CIS: Attagene CIS-FACTORIAL HepG2 Assay for human Phenobarbital-responsive Enhancer Module (PBREM) (AID 2282955); conditions: HepG2 PBREM cis-reporter, Attagene multiplexed transcription; actives raise or lower the signal
Summary of the method: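 After a 24 h incubation with test chemical, transfected HepG2 cells yield total RNA; reporter-specific RT-PCR products are fluorescently labelled, HpaI-digested and resolved by capillary electrophoresis against ROX size standards.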

[19] = ATG_PPRE_CIS: Attagene CIS-FACTORIAL HepG2 Assay for human Peroxisome Proliferator-activated Response Element (PPRE) (AID 2282958); conditions: HepG2 PPRE cis-element reporter, Attagene transcription factor profiling; actives raise or lower the signal
Summary of the method: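 Multiplexed reporter transcription units under cis-regulatory promoters were transfected into HepG2 cells to capture endogenous factor activity. A 24 h incubation preceded RNA isolation and fluorescent RT-PCR fragment analysis.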

[20] = biological target: Transcription factor Sp1 (Homo sapiens) (UniProt P08047); test: ATG_Sp1_CIS: Attagene CIS-FACTORIAL HepG2 Assay for human Specificity Protein 1 (Sp1) (AID 2282961); conditions: HepG2 Sp1 cis-reporter transcription, actives raise or lower the signal
Summary of the method: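 Sp1-driven reporter mRNA, read as capillary electrophoresis fluorescence after RT-PCR, in transiently transfected HepG2 cells dosed for 24 h; signal change in either direction relative to DMSO.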

Measured: AC50

Chain of Signal transducer and activator of transcription 3 (Homo sapiens) (P40763 whole entry, looked up): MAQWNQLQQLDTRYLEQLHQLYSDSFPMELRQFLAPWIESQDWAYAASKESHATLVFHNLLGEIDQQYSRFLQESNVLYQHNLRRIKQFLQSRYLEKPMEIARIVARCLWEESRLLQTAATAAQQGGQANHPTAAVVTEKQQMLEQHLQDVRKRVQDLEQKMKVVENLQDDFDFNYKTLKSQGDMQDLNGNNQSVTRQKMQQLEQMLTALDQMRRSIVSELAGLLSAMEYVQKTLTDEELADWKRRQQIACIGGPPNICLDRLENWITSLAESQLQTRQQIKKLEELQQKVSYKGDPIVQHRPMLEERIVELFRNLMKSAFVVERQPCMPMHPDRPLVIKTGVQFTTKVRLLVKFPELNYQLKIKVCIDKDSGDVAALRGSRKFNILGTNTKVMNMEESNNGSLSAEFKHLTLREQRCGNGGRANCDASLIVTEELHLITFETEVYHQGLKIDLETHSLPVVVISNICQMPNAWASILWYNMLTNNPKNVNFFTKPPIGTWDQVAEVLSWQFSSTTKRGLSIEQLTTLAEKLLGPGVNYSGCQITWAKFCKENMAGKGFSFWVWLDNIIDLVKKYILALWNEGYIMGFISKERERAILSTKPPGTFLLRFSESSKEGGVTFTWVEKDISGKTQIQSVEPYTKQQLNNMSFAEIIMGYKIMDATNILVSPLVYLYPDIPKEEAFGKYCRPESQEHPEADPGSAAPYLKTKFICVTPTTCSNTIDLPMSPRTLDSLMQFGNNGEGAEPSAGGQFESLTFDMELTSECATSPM
Chain of Hypoxia-inducible factor 1-alpha (Homo sapiens) (Q16665 whole entry, looked up): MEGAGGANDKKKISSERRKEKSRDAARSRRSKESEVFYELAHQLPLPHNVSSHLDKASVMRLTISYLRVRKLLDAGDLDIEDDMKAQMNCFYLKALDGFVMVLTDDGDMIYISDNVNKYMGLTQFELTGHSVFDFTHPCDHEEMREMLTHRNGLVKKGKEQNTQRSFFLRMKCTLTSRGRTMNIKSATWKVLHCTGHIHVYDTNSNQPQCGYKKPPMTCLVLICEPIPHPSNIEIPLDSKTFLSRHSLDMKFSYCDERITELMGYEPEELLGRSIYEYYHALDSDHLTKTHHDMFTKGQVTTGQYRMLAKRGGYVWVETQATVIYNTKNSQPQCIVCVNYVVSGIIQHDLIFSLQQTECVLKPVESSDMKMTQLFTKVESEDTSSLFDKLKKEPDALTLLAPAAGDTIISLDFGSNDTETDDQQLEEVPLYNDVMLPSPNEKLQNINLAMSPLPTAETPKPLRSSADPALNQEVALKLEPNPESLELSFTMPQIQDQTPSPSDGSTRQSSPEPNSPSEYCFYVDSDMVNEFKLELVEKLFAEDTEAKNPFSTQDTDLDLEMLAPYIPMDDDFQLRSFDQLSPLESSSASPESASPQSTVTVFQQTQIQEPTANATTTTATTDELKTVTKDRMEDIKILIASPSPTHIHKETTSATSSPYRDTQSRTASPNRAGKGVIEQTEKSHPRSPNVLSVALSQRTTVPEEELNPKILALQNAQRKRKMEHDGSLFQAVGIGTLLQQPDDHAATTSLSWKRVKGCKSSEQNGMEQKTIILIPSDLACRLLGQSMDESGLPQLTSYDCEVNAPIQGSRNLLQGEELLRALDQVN
Chain of Bile acid receptor (Homo sapiens) (Q96RI1 whole entry, looked up, the tested form may be a part): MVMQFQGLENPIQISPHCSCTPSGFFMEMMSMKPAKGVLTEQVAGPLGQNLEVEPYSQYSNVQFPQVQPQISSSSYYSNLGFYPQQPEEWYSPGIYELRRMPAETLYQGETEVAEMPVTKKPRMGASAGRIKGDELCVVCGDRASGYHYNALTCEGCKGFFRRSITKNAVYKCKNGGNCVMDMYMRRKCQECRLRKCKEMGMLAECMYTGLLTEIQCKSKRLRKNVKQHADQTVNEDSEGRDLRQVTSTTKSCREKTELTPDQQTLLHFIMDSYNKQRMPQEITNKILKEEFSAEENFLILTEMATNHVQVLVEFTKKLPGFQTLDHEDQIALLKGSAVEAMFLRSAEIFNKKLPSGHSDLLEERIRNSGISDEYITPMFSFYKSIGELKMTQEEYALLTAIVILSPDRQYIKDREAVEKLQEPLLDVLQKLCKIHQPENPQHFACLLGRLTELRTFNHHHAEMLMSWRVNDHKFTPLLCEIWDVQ
Chain of Heat shock factor protein 1 (Homo sapiens) (Q00613 whole entry, looked up): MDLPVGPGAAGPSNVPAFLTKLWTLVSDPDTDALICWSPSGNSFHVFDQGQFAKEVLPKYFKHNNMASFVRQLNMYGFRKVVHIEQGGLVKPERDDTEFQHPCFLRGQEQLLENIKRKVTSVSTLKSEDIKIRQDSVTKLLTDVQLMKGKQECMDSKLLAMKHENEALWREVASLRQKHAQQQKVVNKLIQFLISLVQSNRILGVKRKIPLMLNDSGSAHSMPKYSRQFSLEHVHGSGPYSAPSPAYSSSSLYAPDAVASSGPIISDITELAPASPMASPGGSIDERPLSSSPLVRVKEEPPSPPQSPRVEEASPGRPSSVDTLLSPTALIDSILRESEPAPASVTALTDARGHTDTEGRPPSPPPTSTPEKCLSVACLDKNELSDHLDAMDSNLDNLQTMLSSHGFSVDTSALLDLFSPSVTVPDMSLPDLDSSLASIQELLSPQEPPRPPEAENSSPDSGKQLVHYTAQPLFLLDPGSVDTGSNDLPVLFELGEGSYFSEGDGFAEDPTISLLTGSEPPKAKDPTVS
Chain of Hepatocyte nuclear factor 6 (Homo sapiens) (Q9UBC0 whole entry, looked up): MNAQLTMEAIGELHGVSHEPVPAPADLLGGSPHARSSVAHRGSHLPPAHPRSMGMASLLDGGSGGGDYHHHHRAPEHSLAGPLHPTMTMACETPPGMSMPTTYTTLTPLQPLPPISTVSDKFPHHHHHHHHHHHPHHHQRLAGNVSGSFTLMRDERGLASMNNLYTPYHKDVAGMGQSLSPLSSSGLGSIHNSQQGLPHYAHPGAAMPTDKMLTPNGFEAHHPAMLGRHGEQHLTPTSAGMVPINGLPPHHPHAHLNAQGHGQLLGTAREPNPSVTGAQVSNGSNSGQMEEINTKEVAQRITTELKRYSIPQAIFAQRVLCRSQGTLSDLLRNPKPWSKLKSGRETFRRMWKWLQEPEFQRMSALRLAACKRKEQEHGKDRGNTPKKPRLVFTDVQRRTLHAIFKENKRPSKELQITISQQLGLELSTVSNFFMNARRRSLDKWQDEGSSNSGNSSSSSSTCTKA
Chain of Paired box protein Pax-6 (Homo sapiens) (P26367 whole entry, looked up): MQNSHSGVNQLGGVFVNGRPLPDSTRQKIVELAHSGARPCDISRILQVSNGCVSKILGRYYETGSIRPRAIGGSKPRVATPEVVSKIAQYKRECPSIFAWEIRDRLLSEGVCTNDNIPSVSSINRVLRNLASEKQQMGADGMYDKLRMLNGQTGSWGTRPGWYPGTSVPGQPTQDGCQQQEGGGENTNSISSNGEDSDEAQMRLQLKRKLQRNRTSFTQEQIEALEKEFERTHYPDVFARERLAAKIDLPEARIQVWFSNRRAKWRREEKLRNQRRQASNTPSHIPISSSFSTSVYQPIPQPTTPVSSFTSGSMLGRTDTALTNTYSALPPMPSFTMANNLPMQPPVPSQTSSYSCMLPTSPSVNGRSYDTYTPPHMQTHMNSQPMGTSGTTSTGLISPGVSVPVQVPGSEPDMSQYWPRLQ
Chain of Transcription factor Sp1 (Homo sapiens) (P08047 whole entry, looked up): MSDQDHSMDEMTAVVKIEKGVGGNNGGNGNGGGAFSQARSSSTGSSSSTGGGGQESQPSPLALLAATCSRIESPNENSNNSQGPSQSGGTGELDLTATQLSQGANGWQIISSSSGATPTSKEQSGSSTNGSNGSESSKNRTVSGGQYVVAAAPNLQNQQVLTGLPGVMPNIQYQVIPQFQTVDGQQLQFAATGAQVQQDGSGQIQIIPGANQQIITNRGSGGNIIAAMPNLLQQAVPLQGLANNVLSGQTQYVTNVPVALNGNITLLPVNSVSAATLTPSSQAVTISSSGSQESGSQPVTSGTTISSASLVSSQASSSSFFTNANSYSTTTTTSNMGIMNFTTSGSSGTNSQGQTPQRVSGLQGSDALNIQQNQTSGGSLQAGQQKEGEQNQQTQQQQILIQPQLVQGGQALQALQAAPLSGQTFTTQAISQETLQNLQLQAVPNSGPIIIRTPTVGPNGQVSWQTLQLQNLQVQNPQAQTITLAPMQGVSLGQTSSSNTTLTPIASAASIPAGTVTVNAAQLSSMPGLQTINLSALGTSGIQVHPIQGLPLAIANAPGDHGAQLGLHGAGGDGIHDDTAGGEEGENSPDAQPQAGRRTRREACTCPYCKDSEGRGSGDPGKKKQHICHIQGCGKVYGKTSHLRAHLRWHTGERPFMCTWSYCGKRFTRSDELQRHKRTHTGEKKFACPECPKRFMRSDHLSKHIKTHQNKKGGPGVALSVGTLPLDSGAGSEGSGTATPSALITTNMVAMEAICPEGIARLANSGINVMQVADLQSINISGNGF

CCCCCCCCCC(=O)O
active: [10] 27.4 µM | [13] 104 µM
inactive: [1] | [2] | [3] | [4] | [5] | [6] | [7] | [8] | [9] | [10] | [11] | [12] | [13] | [14] | [15] | [16]

Cc1occc1C(=O)Nc1ccc(C(=O)N2CCC(F)(F)/C(=C\C(=O)N3CCC(N4CCCCC4)CC3)c3ccccc32)cc1
inactive: [17] | [3] | [4] | [5] | [18] | [13] | [15]
active: [1] 57.8 µM | [2] 34.5 µM | [6] 49.8 µM | [8] 23.7 µM | [9] 34.5 µM | [10] 8.38 µM | [12] 42.3 µM | [14] 62.6 µM | [16] 26.5 µM

Cc1cccc2ccccc12
inactive: [17] | [2] | [3] | [4] | [5] | [6] | [7] | [8] | [18] | [9] | [10] | [19] | [11] | [12] | [20] | [13] | [14] | [15] | [16]
